Test results as given in PubChem BioAssay AID1159580 (chemical genetic matrix, 2015).
Several values for one entry are separate records, joined by “and”; a condition that tells them apart may be missing. Equal entries are not always repeated. In all, about 5,500 compounds went through this assay and about 2,000 (36%) were called active. Roughly 18% stayed inconclusive and do not appear here. Some of the results follow. Unmarked numbers belong to inactive results. Rule as the data show it: active = normalized growth mostly below about 0.91 (no sharp cut-off); inconclusive = no clear call, values can overlap the other calls; inactive = mostly above about 0.92.

Experiment: chemical genetic growth profiling, strain panel (AID 1159580);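 also: tested at 20 µM; growth read once vehicle control cultures reached saturation at 30 °C; 1 = growth at the plate median or of vehicle wells; lower values mean less growth of the strain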
Settings: S. cerevisiae deletion strains, growth OD

## CC(C)OC(=O)C(C)(C)Oc1ccc(C(=O)c2ccc(Cl)cc2)cc1
Locus YAL013W, strain DEP1, hits give low values
  normalized growth: 1.01
Locus YAL021C, strain ccr4, hits give low values
  normalized growth: 1
Locus YAL026C, strain drs2, hits give low values
  normalized growth: 0.976
Locus YAL030W, strain snc1, hits give low values
  normalized growth: 0.971
Locus YAL040C, strain CLN3, hits give low values
  normalized growth: 1.08
Locus YBL061C, strain skt5, hits give low values
  normalized growth: 0.966
Locus YBR009C, strain hhf1, hits give low values
  normalized growth: 0.949
Locus YBR021W, strain FUR4, hits give low values
  normalized growth: 0.976
Locus YBR023C, strain chs3, hits give low values
  normalized growth: 0.97
Locus YBR171W, strain sec66, hits give low values
  normalized growth: 0.965
Locus YBR229C, strain ROT2, hits give low values
  normalized growth: 1
Locus YBR231C, strain swc5, hits give low values
  normalized growth: 0.969
Locus YBR279W, strain paf1, hits give low values
  normalized growth: 0.973
Locus YCL011C, strain gbp2, hits give low values
  normalized growth: 0.954
Locus YCL016C, strain dcc1, hits give low values
  normalized growth: 0.975
Locus YCL029C, strain bik1, hits give low values
  normalized growth: 1.01
Locus YCL061C, strain MRC1 (second series), hits give low values
  normalized growth: 0.982
Locus YCL061C, strain MRC1, hits give low values
  normalized growth: 0.981
Locus YCL069W, strain vba3, hits give low values
  normalized growth: 0.978
Locus YCR088W, strain abp1, hits give low values
  normalized growth: 0.977
Locus YDL005C, strain med2, hits give low values
  normalized growth: 0.961
Locus YDL035C, strain GPR1, hits give low values
  normalized growth: 0.942
Locus YDL040C, strain nat1, hits give low values
  normalized growth: 0.966
Locus YDL074C, strain BRE1, hits give low values
  normalized growth: 0.931
Locus YDL101C, strain DUN1, hits give low values
  normalized growth: 1.01
Locus YDL134C, strain PPH21, hits give low values
  normalized growth: 0.995
Locus YDL185W, strain tfp1, hits give low values
  normalized growth: 0.995
Locus YDL192W, strain arf1, hits give low values
  normalized growth: 0.987
Locus YDR001C, strain nth1, hits give low values
  normalized growth: 0.971
Locus YDR069C, strain doa4, hits give low values
  normalized growth: 0.975
Locus YDR101C, strain arx1, hits give low values
  normalized growth: 0.987
Locus YDR137W, strain rgp1, hits give low values
  normalized growth: 0.943
Locus YDR150W, strain NUM1, hits give low values
  normalized growth: 1.01
Locus YDR159W, strain sac3, hits give low values
  normalized growth: 0.982
Locus YDR162C, strain NBP2, hits give low values
  normalized growth: 0.671 (active)
Locus YDR195W, strain ref2
  normalized growth: 0.982
Locus YDR297W, strain sur2, hits give low values
  normalized growth: 0.976
Locus YDR318W, strain mcm21, hits give low values
  normalized growth: 0.969
Locus YDR334W, strain swr1, hits give low values
  normalized growth: 0.976
Locus YDR335W, strain msn5, hits give low values
  normalized growth: 0.977
Locus YDR363W, strain ESC2, hits give low values
  normalized growth: 0.969
Locus YDR388W, hits give low values
  normalized growth: 0.983
Locus YDR392W, strain spt3, hits give low values
  normalized growth: 0.923
Locus YDR502C, strain sam2, hits give low values
  normalized growth: 0.979
Locus YEL003W, strain gim4, hits give low values
  normalized growth: 0.979
Locus YEL037C, strain rad23, hits give low values
  normalized growth: 1.01
Locus YEL061C, strain CIN8 (second series), hits give low values
  normalized growth: 0.963
Locus YEL061C, strain CIN8, hits give low values
  normalized growth: 1.01
Locus YER002W, strain NOP16, hits give low values
  normalized growth: 1
Locus YER015W, strain faa2, hits give low values
  normalized growth: 0.967
Locus YER016W, strain bim1, hits give low values
  normalized growth: 0.978
Locus YER110C, hits give low values
  normalized growth: 0.998
Locus YER111C, strain swi4, hits give low values
  normalized growth: 0.961
Locus YER155C, strain BEM2 (second series), hits give low values
  normalized growth: 0.977
Locus YER155C, strain BEM2, hits give low values
  normalized growth: 1
Locus YER167W, strain BCK2, hits give low values
  normalized growth: 0.987
Locus YFR010W, strain ubp6, hits give low values
  normalized growth: 0.964
Locus YGL078C, strain dbp3, hits give low values
  normalized growth: 0.991
Locus YGL086W, strain mad1, hits give low values
  normalized growth: 0.979
Locus YGL167C, strain pmr1, hits give low values
  normalized growth: 0.957
Locus YGL173C, strain kem1, hits give low values
  normalized growth: 0.977
Locus YGL227W, strain vid30, hits give low values
  normalized growth: 0.967
Locus YGL240W, strain doc1, hits give low values
  normalized growth: 0.991
Locus YGL248W, strain PDE1, hits give low values
  normalized growth: 0.969
Locus YGL253W, strain hxk2, hits give low values
  normalized growth: 0.972
Locus YGR078C, strain PAC10, hits give low values
  normalized growth: 0.944 and 0.983
Locus YGR135W, strain pre9, hits give low values
  normalized growth: 0.987
Locus YGR229C, strain SMI1, hits give low values
  normalized growth: 0.763 (active)
Locus YGR252W, strain gcn5, hits give low values
  normalized growth: 0.995
Locus YHR013C, strain ard1, hits give low values
  normalized growth: 0.963
Locus YHR027C, strain rpn1, hits give low values
  normalized growth: 0.986
Locus YHR030C, strain SLT2, hits give low values
  normalized growth: 0.989 and 0.966
Locus YHR079C, strain IRE1 (second series), hits give low values
  normalized growth: 0.987
Locus YHR079C, strain IRE1, hits give low values
  normalized growth: 0.952
Locus YHR094C, strain hxt1, hits give low values
  normalized growth: 0.977
Locus YHR129C, strain ARP1, hits give low values
  normalized growth: 1
Locus YHR142W, strain chs7, hits give low values
  normalized growth: 0.966
Locus YHR200W, strain rpn10, hits give low values
  normalized growth: 0.995
Locus YIL066C, strain RNR3, hits give low values
  normalized growth: 0.971
Locus YIL073C, strain SPO22, hits give low values
  normalized growth: 0.741
Locus YIL125W, strain kgd1, hits give low values
  normalized growth: 0.991
Locus YIR030C, strain dcg1, hits give low values
  normalized growth: 0.983
Locus YJL092W, strain hpr5, hits give low values
  normalized growth: 0.975
Locus YJL095W, strain BCK1 (second series), hits give low values
  normalized growth: 0.981
Locus YJL095W, strain BCK1, hits give low values
  normalized growth: 0.971 and 0.954
Locus YJL115W, strain asf1, hits give low values
  normalized growth: 0.972
Locus YJL129C, strain trk1, hits give low values
  normalized growth: 0.893
Locus YJL134W, strain LCB3, hits give low values
  normalized growth: 1
Locus YJL154C, strain vps35, hits give low values
  normalized growth: 0.973
Locus YJL164C, strain tpk1, hits give low values
  normalized growth: 0.964
Locus YJL166W, strain qcr8, hits give low values
  normalized growth: 0.955
Locus YJL168C, strain set2, hits give low values
  normalized growth: 0.983
Locus YJL187C, strain SWE1 (second series), hits give low values
  normalized growth: 1
Locus YJL187C, strain SWE1, hits give low values
  normalized growth: 0.97
Locus YJR043C, strain POL32, hits give low values
  normalized growth: 1.01
Locus YJR066W, strain TOR1, hits give low values
  normalized growth: 0.873
